Laboratory results reported in PubChem BioAssay.
Active and inactive are the calls of the source.

Tests used:
[1] = E. coli DRC41 culture turbidity changes, primary screen, E. coli filamentation inducer project, strain DRC41, OD650, 48 h (AID 1152);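 further: E. coli MC1000 strain DRC41 lacking acrAB efflux pump and sulA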; settings: E. coli DRC41 (acrAB sulA), higher = more signal, called active from +8 up or from −8 down
[2] = small-molecule binders of probe aLefty1, primary screen, biochemical, small-molecule microarray, 635/667 nm fluorescence (AID 1153); settings: higher = more signal;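 further: score merges spot fluorescence with signal-to-noise ratio from the scanned slide images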
[3] = PSAC antagonists in infected red cells, primary screen, cell-based, P. falciparum Indochina, OD700, 1 h (AID 1154); settings: P. falciparum Indochina infected RBC osmotic lysis, higher = more signal, called active from +8 up or from −8 down
[4] = PSAC antagonists in infected red cells, primary screen, cell-based, P. falciparum Indochina, OD700, 2 h (AID 1155);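 further: lysis reports solute entry through the parasite surface anion channel PSAC; channel blockers reduce lysis of infected cells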; settings: P. falciparum Indochina infected erythrocytes, osmotic lysis OD700; higher = more signal, called active from +8 up or from −8 down
[5] = osmotic lysis modulators in infected erythrocytes, primary screen, PSAC antagonist project, cell-based, P. falciparum Indochina, OD700, 3 h (AID 1156); settings: higher = more signal, called active from +8 up or from −8 down
[6] = PSAC antagonists in infected red cells, primary screen, cell-based, P. falciparum Indochina, OD700, 18 h (AID 1157); settings: P. falciparum Indochina infected erythrocytes, osmotic lysis OD700, 18 h; higher = more signal, called active from +8 up or from −8 down
[7] = modulators of S6 phosphorylation in cells, primary screen, cell-based, A549, cytoblot, luminescence, serum-stimulated (AID 1158); settings: A549 phospho-S6 cytoblot, 5 h, higher = more signal;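 further: serum-stimulated A549 lung adenocarcinoma cells; signal is phosphorylated S6 detected by cytoblot immunostaining with HRP secondary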
[8] = target: NADPH oxidase 2 (Homo sapiens) (UniProt P04839); test: NOX2-dependent H2O2 signal modulators, primary screen, NOX inhibitor project, cell-based, HEK293-NOX2, PMA-stimulated, Amplex Red fluorescence (AID 1159); settings: 45 min, higher = more signal, called active from +8 up or from −8 down; further: test concentration not given here
Chain of NADPH oxidase 2 (Homo sapiens) (P04839 whole entry, looked up): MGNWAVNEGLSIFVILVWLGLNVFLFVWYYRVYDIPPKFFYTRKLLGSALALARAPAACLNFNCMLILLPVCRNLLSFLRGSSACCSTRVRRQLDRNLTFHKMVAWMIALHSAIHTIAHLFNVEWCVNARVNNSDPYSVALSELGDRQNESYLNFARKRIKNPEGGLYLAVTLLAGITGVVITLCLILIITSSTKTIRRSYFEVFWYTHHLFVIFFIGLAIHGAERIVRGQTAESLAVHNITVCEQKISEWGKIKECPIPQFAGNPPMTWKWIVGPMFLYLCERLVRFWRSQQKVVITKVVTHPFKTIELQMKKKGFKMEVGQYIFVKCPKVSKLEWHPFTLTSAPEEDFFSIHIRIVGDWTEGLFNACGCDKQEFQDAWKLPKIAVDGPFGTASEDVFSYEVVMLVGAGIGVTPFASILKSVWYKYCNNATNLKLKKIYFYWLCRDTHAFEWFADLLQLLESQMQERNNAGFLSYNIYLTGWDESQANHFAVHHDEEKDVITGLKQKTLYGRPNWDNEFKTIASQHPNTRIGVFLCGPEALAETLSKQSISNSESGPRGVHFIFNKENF

[9] = target: NADPH oxidase 4 (Homo sapiens) (UniProt Q9NPH5); test: NOX4-dependent H2O2 signal modulators, primary screen, NOX inhibitor project, cell-based, HEK293-NOX4, tetracycline-induced, Amplex Red fluorescence (AID 1160); settings: 45 min, higher = more signal, called active from +8 up or from −8 down
Chain of NADPH oxidase 4 (Homo sapiens) (Q9NPH5 whole entry, looked up): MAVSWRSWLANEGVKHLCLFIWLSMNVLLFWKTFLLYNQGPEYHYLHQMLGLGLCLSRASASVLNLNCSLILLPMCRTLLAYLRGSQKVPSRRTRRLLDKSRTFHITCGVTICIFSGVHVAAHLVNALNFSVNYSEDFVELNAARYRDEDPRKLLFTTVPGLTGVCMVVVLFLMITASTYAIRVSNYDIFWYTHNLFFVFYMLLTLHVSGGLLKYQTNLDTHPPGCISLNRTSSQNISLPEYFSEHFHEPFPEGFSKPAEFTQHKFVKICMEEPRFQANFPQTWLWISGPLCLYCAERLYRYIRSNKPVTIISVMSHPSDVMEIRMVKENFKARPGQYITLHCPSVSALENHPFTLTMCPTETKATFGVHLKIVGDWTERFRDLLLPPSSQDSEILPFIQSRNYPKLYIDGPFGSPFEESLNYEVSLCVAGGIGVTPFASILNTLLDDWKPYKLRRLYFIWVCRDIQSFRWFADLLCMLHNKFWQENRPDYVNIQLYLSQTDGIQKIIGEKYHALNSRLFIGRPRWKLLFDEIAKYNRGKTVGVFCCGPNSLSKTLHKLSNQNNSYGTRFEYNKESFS

[10] = target: NADPH oxidase 5 (Homo sapiens) (UniProt Q96PH1); test: NOX5-dependent H2O2 signal modulators, primary screen, NOX inhibitor project, cell-based, HEK293-NOX5, Amplex Red fluorescence (AID 1161); settings: HEK293-NOX5, ionomycin, 45 min, higher = more signal
Chain of NADPH oxidase 5 (Homo sapiens) (Q96PH1 whole entry, looked up): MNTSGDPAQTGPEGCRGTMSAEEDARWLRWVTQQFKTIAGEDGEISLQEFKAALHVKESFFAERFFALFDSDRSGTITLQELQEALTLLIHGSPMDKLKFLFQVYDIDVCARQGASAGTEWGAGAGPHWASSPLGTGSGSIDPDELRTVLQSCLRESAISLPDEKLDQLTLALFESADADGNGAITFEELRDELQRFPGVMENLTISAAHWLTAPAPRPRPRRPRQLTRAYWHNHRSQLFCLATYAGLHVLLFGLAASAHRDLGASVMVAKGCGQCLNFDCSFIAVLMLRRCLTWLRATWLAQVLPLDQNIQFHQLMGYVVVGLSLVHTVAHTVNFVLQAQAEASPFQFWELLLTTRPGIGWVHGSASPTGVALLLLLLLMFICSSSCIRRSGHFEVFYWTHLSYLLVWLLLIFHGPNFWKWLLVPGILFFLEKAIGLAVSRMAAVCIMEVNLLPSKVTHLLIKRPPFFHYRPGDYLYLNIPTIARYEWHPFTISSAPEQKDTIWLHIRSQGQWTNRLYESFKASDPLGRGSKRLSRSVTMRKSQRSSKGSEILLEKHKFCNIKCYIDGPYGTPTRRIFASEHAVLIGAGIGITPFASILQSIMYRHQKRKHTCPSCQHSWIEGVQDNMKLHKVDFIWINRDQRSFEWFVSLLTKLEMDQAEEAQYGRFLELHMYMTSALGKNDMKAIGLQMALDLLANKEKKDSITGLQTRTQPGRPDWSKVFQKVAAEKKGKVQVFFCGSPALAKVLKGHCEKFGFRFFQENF

SMILES	z-score [1]	composite z-score [2]	z-score [3]	z-score [4]	z-score [5]	z-score [6]	z-score [7]	z-score [8]	z-score [9]	z-score [10]
Cc1ccc(S(=O)(=O)N2CC(C(=O)O)=CCC2c2ccccc2)cc1 (stereo not given)	-1.24 (inactive)	0.0717	1.17 (inactive)	1.1 (inactive)	1.13 (inactive)	0.879 (inactive)	-0.55	-0.363 (inactive)	-1.02 (inactive)	-1.02
NC(=O)[C@@]1(CCS(=O)(=O)c2ccccc2)N=C(c2ccc(OCCCO)cc2)O[C@H]1c1ccccc1	1.24 (inactive)	0.254	19.7 (active)	2.48 (inactive)	1.4 (inactive)	-0.898 (inactive)	2.09	-3.88 (inactive)	-1.85 (inactive)	-1.61
CC1(C)C(=O)C(c2ccccc2)=C2CN3C(=O)N(CCc4ccccc4)C(=O)C3(Cc3ccccc3)C=C21 (stereo not given)	-1.23 (inactive)	0.647	2.06 (inactive)	0.541 (inactive)	0.483 (inactive)	0.861 (inactive)	-0.196	-0.147 (inactive)	0.405 (inactive)	-1.62
O=C1OCCC=C[C@H]2OC34C=CCN(c5ccc6ccccc6c5)C(=O)[C@H]3N(CCCCCCO)C(=O)[C@@H]4C12 (stereo not given in full)	0.901 (inactive)	-0.0536	0.856 (inactive)	0.712 (inactive)	0.738 (inactive)	0.426 (inactive)	1.08	1.42 (inactive)	0.441 (inactive)	2.68
COCCOC(=O)N1C(=O)[C@@]2(c3cc(C#Cc4ccc(OC)cc4)ccc31)[C@H](C(N)=O)[C@H]1C(=O)O[C@H](c3ccccc3)[C@H](c3ccccc3)N1[C@@H]2c1ccc(O)cc1	1.52 (inactive)	0.649	0.429 (inactive)	-0.359 (inactive)	-0.939 (inactive)	-1.13 (inactive)	2.93	-0.0615 (inactive)	0.893 (inactive)	0.128
CN1C(=O)C2C=CC(C(O)C3=C[C@H]4C[C@@H](C3)C4(C)C)N(Nc3ccc([N+](=O)[O-])cc3[N+](=O)[O-])C2C1=O (stereo not given in full)	-0.794 (inactive)	0.271	3.59 (inactive)	1.27 (inactive)	1.06 (inactive)	1.05 (inactive)	-0.456	0.0656 (inactive)	-0.0391 (inactive)	-1.2
C=CCOC(=O)[C@H]1[C@@H]2C(=O)O[C@@H](c3ccccc3)[C@@H](c3ccccc3)N2[C@@H](c2ccc(OCCOC(=O)[C@@H]3C[C@@H]4C(=O)NCC(=O)N4[C@@H]3c3ccc(O)cc3)cc2)[C@]12C(=O)Nc1ccc(I)cc12	-0.481 (inactive)	0.0545	1.63 (inactive)	1.39 (inactive)	1.49 (inactive)	0.816 (inactive)	0.361	1.57 (inactive)	1.28 (inactive)	1.61
O=C1O[C@@H](c2ccccc2)[C@@H](c2ccccc2)N2[C@@H](c3ccc(O)cc3)[C@]3(C(=O)Nc4ccc(C#CCCO)cc43)[C@@H](C(=O)N3CCCCCCC3)[C@H]12	-0.681 (inactive)	2.4	1.27 (inactive)	0.654 (inactive)	-0.69 (inactive)	0.541 (inactive)	-0.364	1.15 (inactive)	0.277 (inactive)	1.47
C=CCOC(=O)[C@@H]1[C@H]2C(=O)O[C@H](c3ccccc3)[C@H](c3ccccc3)N2[C@H](c2ccc(OCCOC(=O)[C@H]3C[C@H]4C(=O)N[C@@H](Cc5ccccc5)C(=O)N4[C@H]3c3ccc(O)cc3)cc2)[C@@]12C(=O)Nc1ccc(I)cc12	-1.78 (inactive)	-0.539	6.54 (inactive)	5.05 (inactive)	-2.73 (inactive)	2.58 (inactive)	-1.77	3.07 (inactive)	0.471 (inactive)	3.69
COc1c(C)cc(-c2cc3c(c(-c4ccccc4)n2)[Si](C(C)C)(C(C)C)O[C@H]3c2ccccc2)cc1C	-1.11 (inactive)	0.176	0.481 (inactive)	-0.129 (inactive)	-0.561 (inactive)	0.284 (inactive)	0.291	-1.36 (inactive)	0.788 (inactive)	-0.334
CC(C)NC(=O)[C@@H]1c2ccccc2C(=O)N(C2CCCCC2)[C@H]1c1ccc(CO)cc1	-0.359 (inactive)	-0.101	-0.521 (inactive)	0.169 (inactive)	-0.113 (inactive)	-0.136 (inactive)	-0.061	0.664 (inactive)	0.822 (inactive)	0.802
C=CCC(OC(C)=O)[C@@H]1[C@@H](N(Cc2ccc(-c3cccc(C(F)(F)F)c3)o2)C(=O)c2ccc(C)cc2)c2cc(OCCCO)ccc2N1C(=O)c1ccc2ccccc2n1 (stereo not given in full)	1.55 (inactive)	0.235	1.97 (inactive)	0.435 (inactive)	-0.225 (inactive)	0.0644 (inactive)	-0.218	-0.0312 (inactive)	0.95 (inactive)	2.06
C=CCNC(=O)[C@H]1[C@@H]2C(=O)O[C@@H](c3ccccc3)[C@@H](c3ccccc3)N2[C@@H](c2ccc(O)cc2)[C@]12C(=O)Nc1ccc(C#Cc3ccc(OC)cc3)cc12	-0.837 (inactive)	-0.0084	2.41 (inactive)	1.05 (inactive)	-0.99 (inactive)	0.859 (inactive)	-0.294	0.143 (inactive)	-2.18 (inactive)	-0.436
